Shown are actives, neighbours in structure and some others; about 8.1% of the full set was active somewhere.
KB-3-1 tox – kills parental KB-3-1 adenocarcinoma cells; Potency, µM (highest dose often 46.1 µM), most hits filed as cytotoxic; AID 1347075; KB-3-1 viability, CellTiter-Glo ATP luminescence, 72 h; hit rate 1.4% among 400,000; note: % is set by controls: 0 for no effect and ±100 for the full control effect; nearly all actives have a fitted effect of over 60% in size
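Cytotoxicity in the drug-sensitive parental line KB-3-1 was scored as loss of CellTiter-Glo luminescence following 72 h incubation with compound. Values come from curve fitting of normalized concentration-response data.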
ELG1 DNA repair – blocks ELG1-dependent DNA repair in HEK293T cells; HEK293T ELG1-luciferase reporter, luminescence, 16 h; DNA damage induced by 5-fluorouridine; Potency, µM (top dose mostly 46.1 µM), without a hit: top-dose activity change, negative = inhibition, hits mostly inhibitors; hit rate 2.3% among 330,000; AID 504467; note: % is set by controls: 0 for no effect and ±100 for the full control effect; nearly all actives have a fitted effect of over 55% in size
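Reporter activity after DNA damage by 5-fluorouridine is monitored. Compound-treated cells incubate 16 hr at 37 °C, then ONE-Glo is added for 30 min before luminescence reading.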
SW480 rerep – DNA re-replication induction in SW480 cells; SW480 DNA re-replication, Hoechst DNA content imaging, 48 h; Potency, µM (top dose mostly 46.1 µM), for the others: at the highest dose re-replication activation, most hits filed as activators; hit rate 1.8% among 340,000; AID 624297; note: % of control where 0% means no effect; nearly all actives have a fitted effect of over 55% in size
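Treated cells incubate 48 hr (37 C, 5% CO2), are stained 40 min with Hoechst, and nuclear fluorescence is enumerated; a rise in nuclei with high DNA signal marks re-replication.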
MCF10A rereplic – inducers of DNA re-replication in MCF 10A breast cells | MCF 10A DNA re-replication, Hoechst nuclear intensity, 48 h | Potency, µM (highest dose often 46.1 µM), without a hit: at the top dose activity, positive = re-replication, most hits filed as activators | hit rate 2.9% among 350,000; note: % of control where 0% means no effect; nearly all actives have a fitted effect of over 50% in size
KB-V1 MDR tox – kills drug-selected multidrug resistant KB-V1 cells; hit rate 3.4% among 400,000; KB-V1 MDR cells viability, CellTiter-Glo, 72 h; AID 1347076; Potency, µM (top dose mostly 46.1 µM), usual class: cytotoxic; note: % is set by controls: 0 for no effect and ±100 for the full control effect; nearly all actives have a fitted effect of over 60% in size
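Cells of the MDR subline KB-V1 are plated, dosed with compound at multiple concentrations, and incubated 72 h at 37 degrees C; CellTiter-Glo is then added and luminescence read after 10 min.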
Active calls of the source: *; i = inactive; ? = inconclusive; / = not tested or not shown. Calls come from the whole dose curve; as a rule, active = well fitted curve in the direction sought with a large enough effect; inconclusive = small, poorly fitted or top-dose-only effect, or another doubt; inactive = no such curve, though single readings can be large; an effect the other way counts as inactive or inconclusive. Potency is the fitted concentration of half-maximal effect.

SMILES	KB-3-1 tox	ELG1 DNA repair	SW480 rerep	MCF10A rereplic	KB-V1 MDR tox
COC(=O)c1sccc1NC(=O)c1cc(-c2ccc(C)cc2C)nc2ccccc12	?	?	2%	12µM*	?
CCOC(=O)c1sc(NC(=O)CSc2n[nH]c(-c3ccccc3)n2)c(C#N)c1C	i	?	1%	8.2µM*	?
Cc1cc(C(=O)N/N=C/c2ccc(N(C)C)cc2)c2ccccc2n1	9.2µM*	9%	18µM*	7.1µM*	?
CCN(CC)c1ccc(/C=N/N2CCN(Cc3cccc4ccccc34)CC2)c(O)c1	i	-17%	6%	49%	16µM*
O=C1C(c2ccccc2)c2ccccc2N1Cc1ccccc1 (stereo not drawn)	i	/	1%	-1%	i
Cc1ccccc1C(=O)/C(C#N)=N/Nc1c(C)n(C)n(-c2ccccc2)c1=O	i	-6%	?	-4%	0.46µM*
CC(NC(=O)c1ccc(F)cc1Cl)C1CC2CCC1C2 (stereo not drawn)	i	?	-6%	4%	i
COc1ccc(C2Nc3ccccc3C(=O)N2c2ccccc2)cc1COc1ccc(NC(C)=O)cc1 (stereo not drawn)	i	/	/	/	i
CC(C)OC(=O)CSc1n[nH]c(-c2cccnc2)n1	i	1%	-5%	3%	i
c1ccc2c(c1)oc1c(Nc3ccc(CN4CCOCC4)cc3)ncnc12	?	?	9%	16µM*	18µM*
CCCC(=O)C1=C(O)C(C(=O)OC)C(C)(C)CC1=Nc1cccc2ccccc12 (stereo not drawn)	?	?	23%	?	?
Cc1ccc(C(=O)N2CC3(C(C)C)CN(C(=O)c4ccc(C)cc4)CC(C(C)C)(C2)C3=O)cc1	i	-7%	1%	5%	i
CC(C)C(=O)Nc1nnc(CCc2ccccc2)s1	i	?	-5%	2%	i
CN(Cc1cccc(F)c1)C(=O)c1ccc(NS(=O)(=O)c2ccc3[nH]c(=O)[nH]c3c2)cc1	?	5%	-2%	1%	i
O=C(Nc1cccc(Cl)c1)c1ccc2c(c1)OCCO2	i	?	-16%	-22%	i
COc1ccc(NC(=O)CSc2nc(-c3cccs3)cc(C(F)(F)F)n2)cc1OC	9.2µM*	/	/	/	?
O=C(Nc1ccn(Cc2c(F)c(F)cc(F)c2F)n1)c1ccc(COc2ccccc2Cl)cc1	i	?	7%	?	i
Cc1ccc(NC(=O)C2CCCN(c3ncccn3)C2)cc1F (stereo not drawn)	i	?	5%	2%	16µM*
Cc1occc1C(=O)Nc1sc2c(c1C(N)=O)CCC(C(C)(C)C)C2 (stereo not drawn)	i	?	-5%	7%	i
O=C(c1cccc(S(=O)(=O)N2CCOCC2)c1)N(Cc1ccc(F)cc1)Cc1ccco1	i	-21%	-9%	2.1µM*	i
COCCn1c(=N)c(C(=O)NCc2ccco2)cc2c(=O)n3cc(C)ccc3nc21	i	5%	-4%	-43%	?
O=C(CSc1n[nH]c(-c2ccncc2)n1)Nc1ccc(F)cc1	i	-1%	3%	0%	i
CCOc1cc(/C=N\NC(=O)Cc2ccccc2)ccc1OCC(=O)Nc1ccc(C)c(C)c1	?	?	-1%	15µM*	?
CCc1ccccc1Nc1nn2c(=O)c3ccc(C(=O)NCc4ccc(C)cc4)cc3nc2s1	2.9µM*	/	/	/	i
CCOc1cccc(OCCOCCOc2ccccc2C(C)=O)c1	i	7%	-1%	1%	15µM*
SMILES	KB-3-1 tox	ELG1 DNA repair	SW480 rerep	MCF10A rereplic	KB-V1 MDR tox
COc1cc(C(=O)NN=Cc2ccc(N(C)C)cc2)cc(OC)c1OC	1.5µM*	/	/	/	3.7µM*
O=c1[nH]ncc(N2CCN(Cc3ccccc3)CC2)c1Cl	i	8%	0%	-3%	i
Cn1cc(CN(CCCN2CCOCC2)C(=S)Nc2cccc(Cl)c2)c2ccccc21	i	-23%	16µM*	23µM*	i
COc1cccc(C(=O)N2CCN(Cc3ccc(OC)cc3OC)CC2)c1	i	-18%	-2%	-5%	i
COc1ccc(-n2c(C)cc(/C=N/Nc3nc(N4CCOCC4)nc(N4CCOCC4)n3)c2C)cc1	i	8.2µM*	12%	17%	i
CC(=O)Oc1cccc(N2C(=O)c3cccc4c([N+](=O)[O-])ccc(c34)C2=O)c1	i	15%	?	21µM*	i
Cn1nc(-c2ccc(Cl)cc2)c2cc(C(=O)NCC3CCCO3)sc21 (stereo not drawn)	?	16µM*	?	?	i
CCN(CC(=O)Nc1ccccc1OC)Cc1csc(CC(=O)Nc2ccc(C)cc2)n1	i	9.2µM*	?	?	i
COC(=O)c1ccc(CSc2nc(C(F)F)cc(C)c2C#N)o1	i	/	-10%	9%	i
COC(=O)C1C(c2ccccc2)C=CC(c2ccccc2)C1C(=O)O (stereo not drawn)	i	0%	-9%	1%	i
Cc1ccc(S(=O)(=O)NC(Cc2ccccc2)C(=O)NN)cc1 (stereo not drawn)	i	-2%	?	2%	i
Cc1ccc(-n2[nH]c(C)c(C=Nc3ccc4[nH]c(=O)[nH]c4c3)c2=O)cc1	21µM*	-25%	?	?	?
CC(C)OCCCNC(=S)N1CCC(C(=O)c2ccc(Cl)cc2)CC1	i	?	0%	?	8.2µM*
O=C(CN1CCN(c2ccc(O)cc2)CC1)Nc1cc(S(=O)(=O)N2CCCCC2)ccc1Cl	i	16µM*	-1%	6%	8.2µM*
Cn1c(Cc2cccc3ccccc23)nnc1SCC(=O)N1CCN(c2ccccc2)CC1	i	-14%	12%	7%	15µM*
CN(C)c1ccc(-n2c(CCC(=O)O)ccc2-c2ccccc2)cc1	i	/	/	/	i
COc1ccc(S(=O)(=O)n2nc(OC(=O)c3cccs3)cc2N)cc1	i	-15%	-4%	6%	i
CCN(CC)c1ccc(NC(=O)COC(=O)Cc2ccsc2)cc1	i	9%	?	4%	?
O=C(Cn1nc(CNc2ccc(Cl)cc2)[n+]2c1CCCCC2)c1ccc(Br)cc1	?	10%	-5%	24%	i
CCCc1nc(SCC(=O)Nc2cc(C)on2)c2ccccc2n1	?	26µM*	?	?	?
O=C(Nc1ccccc1)N1CCN(c2ccc(C(F)(F)F)cn2)CC1	?	21µM*	-5%	1%	8.2µM*
